The target of this test is E3 ubiquitin-protein ligase XIAP (Homo sapiens) (UniProt P98170). The test is described as follows: XIAP binders, primary screen, biophysical, small-molecule microarray, fluorescence 635 nm (AID 1181).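 Further: score merges 667 nm emission and signal to noise over triplicate slides.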 The settings on record: small-molecule microarray binding, higher = more signal.
Chain of E3 ubiquitin-protein ligase XIAP (Homo sapiens) (P98170 whole entry, looked up): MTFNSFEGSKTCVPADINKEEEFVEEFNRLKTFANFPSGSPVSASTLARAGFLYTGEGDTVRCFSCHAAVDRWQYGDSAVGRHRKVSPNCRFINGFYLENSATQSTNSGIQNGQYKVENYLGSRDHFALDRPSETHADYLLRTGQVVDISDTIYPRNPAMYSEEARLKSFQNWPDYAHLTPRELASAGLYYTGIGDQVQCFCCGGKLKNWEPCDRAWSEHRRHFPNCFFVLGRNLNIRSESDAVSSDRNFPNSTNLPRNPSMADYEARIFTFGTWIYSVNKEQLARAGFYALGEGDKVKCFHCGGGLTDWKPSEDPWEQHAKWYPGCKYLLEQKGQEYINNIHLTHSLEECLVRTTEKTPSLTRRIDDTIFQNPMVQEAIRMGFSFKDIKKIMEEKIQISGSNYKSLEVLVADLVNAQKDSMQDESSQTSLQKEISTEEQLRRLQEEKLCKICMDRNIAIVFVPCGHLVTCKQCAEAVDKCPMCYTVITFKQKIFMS
In turn, `COc1ccc([Si](C)(C)[C@@H]2[C@@H](CCO)O[C@]3(C(=O)N(Cc4ccccc4)c4ccc(N5C(=O)COc6ccccc65)cc43)[C@H]2C)cc1` yielded a composite z-score of -0.0599.
For `C=C(COC)/C(=C/C[C@@H](OC(=O)c1ccncc1)c1cccc(OCCO)c1)c1cc(C(=O)OC)ccc1OC` the value was 0.201.
Under `O=C1NC(=O)C2C1C=CC(C(O)c1ccc3c(c1)OCO3)N2Nc1ccc(Cl)cc1Cl` (centres undefined) stands 0.205.
Under `[N-]=[N+]=NCc1ccccc1C[C@@]1(C(=O)NCCN2CCOCC2)N=C(c2ccc(OCCCO)cc2)O[C@@H]1c1ccccc1CN=[N+]=[N-]` stands 0.0905; under `C[N+](C)(C)CCCCCCNC(=O)[C@@H]1C[C@@H]2C(=O)NCC(=O)N2[C@@H]1c1ccc(O)cc1`, -0.128; under `COC(=O)[C@@]1(Cc2ccccc2N=[N+]=[N-])N=C(c2ccc(OCCCO)cc2)O[C@H]1c1ccccc1`, 0.0472.
`COCCOC(=O)N1C(=O)[C@@]2(c3cc(C#Cc4ccc(OC)cc4)ccc31)[C@H](C(=O)N1CCc3cc(OC)c(OC)cc3C1)[C@H]1C(=O)O[C@H](c3ccccc3)[C@H](c3ccccc3)N1[C@@H]2c1ccc(OCCO)cc1`: the composite z-score amounted to 0.365.
For `O=C1O[C@H](c2ccccc2)[C@H](c2ccccc2)N2[C@H]1[C@@H](C(=O)N1CCCCCCC1)[C@]1(C(=O)Nc3ccc(C#CCCO)cc31)[C@H]2c1ccc(OCCO)cc1` the value was 2.52.
Under `CCCC[C@H]1OB(O)C[C@H]2C1=C(COc1ccccc1)Cn1c(=O)n(-c3ccccc3)c(=O)n12` stands -0.327.
